Results on 10 compounds are retold here after PubChem BioAssay (NCATS).

Records with an inconclusive call do not appear. A number with no mark means an inactive call. Activity calls are given as the source filed them. Calls come from the whole dose curve; as a rule, active = well fitted cell-killing curve with a large enough effect; inconclusive = small, poorly fitted or top-dose-only effect, or effect the other way; inactive = no such curve, though single readings can be large or run the other way.
Potency is the fitted concentration of half-maximal effect.

This test can be described thus: Quantitative High-Throughput drug screen in 47 multiple myeloma cell lines against the NCATS MIPE library collection: H1112_PLB cell viability assay (AID 1918967; note: nearly all actives have a fitted effect of over 30% in size). As to conditions: H1112 myeloma cells viability, ATP luminescence, 48 h; series mostly up to 45.8 µM; viability: at the top concentration. The procedure, abridged:
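CellTiter-Glo ATP luminescence gave viability after 48 h compound treatment at 37C of 500 multiple myeloma cells per well. Normalisation used DMSO-only wells as 100% and media-only wells as 0% viability; primary qHTS of approved and investigational drugs.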
For orientation: viability means a read-out of living cells in per cent, often relative to untreated cells. In the case of `Cn1c(=O)c2[nH]cnc2n(C)c1=O`, the “viability” value was 111%.
`CN1CCN(CCCN2c3ccccc3Sc3ccc(Cl)cc32)CC1`: the Potency is 20.9 µM (active).
On the same count and under the same terms, the result for `CC#C[C@]1(O)CC[C@H]2[C@@H]3CCC4=CC(=O)CCC4=C3[C@@H](c3ccc(N(C)C)cc3)C[C@@]21C` reads 0.743 µM (active); that for `Cn1cnc2c1c(=O)[nH]c(=O)n2C`, 18.7 µM (active).
For `O=C(c1ccc(F)cc1)C1CCN(CCn2c(=O)[nH]c3ccccc3c2=O)CC1`, the “viability” value is 113%.
Regarding `NC(=O)NO`, the Potency is 2.96 µM (active).
As to `CNCCCC12CCC(c3ccccc31)c1ccccc12`, the Potency was 26.4 µM (active).
Same read-out and setting: the value for `Nc1nc2c(ncn2COC(CO)CO)c(=O)[nH]1` was 26.4 µM (active); that for `CN(C)CCCN1c2ccccc2CCc2ccc(Cl)cc21` was 0.833 µM (active).
The same measure, in the same setting: the result for `COc1ccccc1N1CCN(CC(O)COc2cccc3ccccc23)CC1` (stereo not given) reads 16.6 µM (active).
